Screening data as filed in PubChem BioAssay.
The entries come from a sample that favours hits as a whole.
NSD2 block = NSD2 (human) methyltransferase inhibition; NSD2-SET H3K36me1 DELFIA fluorescence, biochemical; hit rate 0.07% among 44,000; O96028; inhibition, % at 12.5 µM; in the data active means inhibition above about 54%, passing the limit was not always enough;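 further: inhibitors reduce the monomethyl H3K36 fluorescence signal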
Large screens that a line does not name were inactive.

O=C(O)C(c1ccccc1)N1C(=O)/C(=C/c2ccncc2)SC1=S (stereo unspecified)	none
O=C(N/N=C/c1cccc2ccccc12)c1ccccc1O	none
O=C(CCCCCCC(=O)Nc1ccccc1O)N/N=C\c1ccc2ccccc2n1	none
O=C(NO)c1cccc(C(=O)N/N=C/c2ccc(O)c(O)c2O)c1	NSD2 block 63.0
COC(=O)CCCCCCC(=O)N/N=C/c1cccc(Oc2ccccc2)c1	none
O=C(Nc1cc(Cl)cc(Cl)c1)N1CCC(n2cccc2)CC1	none
Clc1ccc2nc(NCc3ccccn3)nc(-c3ccccc3)c2c1	none
CC(C)(C)c1ccc(-c2nnc(SCc3cccc(C(N)=O)c3)n2-c2ccc3c(c2)OCO3)cc1	none
COc1cc(C(=O)OCC2(O)COC(OCC3OC(Oc4c(OC)cc(CO)cc4OC)C(O)C(O)C3O)C2O)cc(OC)c1O (stereo unspecified)	none
O=C(N/N=C/c1cc(Br)cc(Br)c1O)c1ccccn1	none
CC(C)Nc1cccnc1N1CCN(C(=O)c2cc3cc(O)ccc3[nH]2)CC1	none
c1ccc2c(c1)CCCc1cc(NCCN3CCOCC3)nnc1-2	none
C=CC(C)(O)CC(/C=C(\C)CC(/C=C(\C)CCC=C(C)C)OC(C)=O)OC(C)=O (stereo unspecified)	none
O=c1c(O[C@@H]2OC[C@H](O)[C@H](O)[C@H]2O)c(-c2ccc(O)cc2)oc2cc(O)cc(O)c12	NSD2 block 72.0
C=CC[C@]1(C(=O)N2CCCCC2)N=C(c2ccc(OCCCO)cc2)O[C@H]1c1ccccc1	none
CC(C)=CCC[C@H](C)C/C=N/NC(=O)CCCCCC(=O)NO	none
COC(=O)[C@@H](O)[C@H]1[C@@]2(C)C[C@]3(O)C4[C@@H](O[C@]56CC(=O)O[C@@H](c7ccoc7)[C@@]5(C)CCC([C@]46O)[C@]13C)[C@H]2O (stereo partly specified)	NSD2 block 75.6
Oc1ccc2c(c1O)OCC1c3cc4c(cc3OC21)OCO4 (stereo unspecified)	none
CC(OC(=O)c1cccc(O)c1)C(=O)O (stereo unspecified)	none
COc1cc(C2c3c(cc(OC)c(O)c3OC)CC(CO)C2COC2OCC(O)C(O)C2O)cc(OC)c1O (stereo unspecified)	none
O=C(CCCCCCC(=O)Nc1ccccc1O)N/N=C/c1cc(Br)c(O)c(Br)c1	none
O=C1C(Cl)=C(NCCN2CCOCC2)C(=O)c2ncccc21	NSD2 block 90.2
O=C(NO)c1ccc(C(=O)N/N=C/c2cccc(B(O)O)c2)cc1	none
O=C(c1ccccc1)c1ccc(N2CCOCC2)cc1O	none
C=CC1CN(C=O)CCC1CCC(=O)c1ccnc2ccccc12 (stereo unspecified)	none
COc1c(-c2ccc(O)cc2)oc2cc(O)cc(O)c2c1=O	none
O=C(CCCCCC(=O)Nc1ccccc1O)N/N=C/c1cc(O)ccc1[N+](=O)[O-]	none
O=C(O)c1ccc(/C=N/NC(=O)c2ccccc2O)cc1	none
O=C(N/N=C/c1ccc(N2CCCC2)cc1)c1ccccn1	none
Cc1ccc(O)c(/C=N/NC(=O)c2ccccn2)c1	none
O=C(OCc1ccccc1O[C@@H]1O[C@H](CO)[C@@H](O)[C@H](O)[C@H]1O)c1c(O)cccc1O[C@@H]1O[C@H](CO)[C@@H](O)[C@H](O)[C@H]1O	none
O=C(NO)c1cccc(C(=O)N/N=C/c2ccc(O)c3ccccc23)c1	none
CN(C)c1ccc(/C=N/NC(=O)c2ccc(C(=O)NO)cc2)cc1	none
CN(CCO)c1ccc(/C=N/NC(=O)CCCCCCC(=O)NO)cc1	none
CN(C)/C=C(\C(=O)Nc1ccc(F)c(F)c1F)S(=O)(=O)c1ccccc1	none
CC1(C)COC(CCC/C=N/NC(=O)CCCCCCC(=O)NO)OC1	none
COc1ccc2c(c1)O[C@H]1c3ccc(O)cc3OC[C@@H]21	none
O=C(CCCCCC(=O)N/N=C/c1nccs1)NO	none
Cc1ccc(/C=N/NC(=O)CCCCCC(=O)Nc2ccccc2O)o1	none
Cc1ccc(S(=O)(=O)c2nc(-c3ccccc3)oc2NCCN2CCOCC2)cc1	none
C[C@@H]1[C@H]2[C@H](OC3O[C@H](CO)[C@@H](O)[C@H](O)[C@H]3O)OC=C(C(=O)O)[C@H]2C[C@@H]1O (stereo partly specified)	none
CC(/C=C/C(=O)NO)=C\c1ccccc1OC[C@@H]1[C@H]2C[C@H]3c4[nH]c5ccccc5c4CCN3C[C@@H]2CC[C@@H]1O	none
Cc1nc(S(=O)(=O)N[C@@H]2CCCN(Cc3ccc(OCCO)cc3)C2)cn1C	none
CC12CC(c3ccoc3)OC(=O)C1CCC1(C)C2C2OC(=O)C1(O)C1OC21 (stereo unspecified)	none
O=c1c(O[C@@H]2OC[C@H](O)[C@H](O)[C@H]2O)c(-c2ccc(O)c(O)c2)oc2cc(O)cc(O)c12	none
O=C(CCCCCC(=O)N/N=C/c1ccc(F)cc1)NO	none
Cc1cc(C(F)(F)F)nc2snc(Br)c12	none
OC[C@H]1O[C@@H](Oc2ccc3c(c2)OC[C@H]2c4cc5c(cc4O[C@@H]32)OCO5)[C@H](O)[C@@H](O)[C@@H]1O	NSD2 block 68.4
COc1ccc(Cl)cc1NC(=O)Nc1cc(C)nc2ccccc12	none
O=C(O)CCCCCCC(=O)N/N=C/c1ccc2ccccc2n1	none
COc1ccc(O)c(/C=N/NC(=O)c2cccc(C(=O)NO)c2)c1	none
CCN(C(=O)C(C)Oc1ccccc1)c1ccccc1C (stereo unspecified)	none
O=c1c(OC2OCC(O)C(O)C2O)c(-c2ccc(O)c(O)c2)oc2cc(O)cc(O)c12 (stereo unspecified)	NSD2 block 59.6
Cc1ccc(NC2=CC(=O)c3sc(C)nc3C2=O)cc1	NSD2 block 73.7
CC(C)CC(=O)c1c(O)cc(O)cc1OC1OC(COC(=O)c2cc(O)c(O)c(O)c2)C(O)C(O)C1O (stereo unspecified)	NSD2 block 52.2
CCOc1cc(/C=N/NC(=O)c2ccc(C(=O)NO)cc2)ccc1O	none
O=c1c(O[C@@H]2O[C@H](CO)[C@H](O)[C@H](O)[C@H]2O)c(-c2ccc(O)cc2)oc2cc(O)cc(O)c12	none
COc1ccc(C#Cc2ccc3c(c2)[C@]2(C(=O)N3)[C@H](C(=O)NC[C@H](O)c3ccccc3)[C@H]3C(=O)O[C@H](c4ccccc4)[C@H](c4ccccc4)N3[C@@H]2c2ccccc2OCCO)cc1	none
CC(C)=CCN(CC#Cc1ccccc1)[C@H](CO)c1ccccc1	none
O=S(=O)(NC1CCN(Cc2cccc(OCCO)c2)CC1)c1ccc(Cl)cc1	none
CC(=O)O[C@@H]1CC2C(C)(C)C(=O)C3OC3[C@]2(C)C2CC[C@@]3(C)[C@H](c4ccoc4)OC(=O)C4OC43[C@@]21C (stereo partly specified)	none
COC(=O)CCCCCCC(=O)N=NC=C1C=CN(O)C=C1	none
O=C(C1CCCO1)N1CCN(C/C=C/c2ccccc2)CC1 (stereo unspecified)	none
CC1(C)[C@H]2CC=C(/C=N\NC(=O)CCCCCCC(=O)O)[C@@H]1C2	none
O=C(NO)c1cccc(C(=O)N/N=C/c2cccc(O)c2O)c1	none
COC(=O)c1ccc(/C=N/NC(=O)c2ccccc2O)cc1	none
CC(=O)OCC1=CCCC2[C@@]1(C)CC[C@@H](C)[C@]2(C)CCC(C)CC(=O)O (stereo partly specified)	none
C[C@@H]1O[C@@H](Oc2cc(O)c3c(=O)c(O[C@@H]4O[C@@H](C)[C@H](O)[C@@H](O[C@@H]5OC[C@@H](O)[C@H](O)[C@H]5O)[C@H]4O[C@@H]4O[C@H](CO)[C@@H](O)[C@H](O)[C@H]4O)c(-c4ccc(O)c(O)c4)oc3c2)[C@H](O)[C@H](O)[C@H]1O	none
O=C(/C=C/c1ccc(OCc2ccc(Cl)cc2)cc1)NO	none
O=C(CCCCCC(=O)N/N=C/c1ccoc1)NO	none
